What was measured:
[1] = molecular target: T1, Serine/threonine-protein kinase Nek1 (Homo sapiens) (UniProt Q96PY6); conditions: at 0.1 µM
T1 sequence (whole entry): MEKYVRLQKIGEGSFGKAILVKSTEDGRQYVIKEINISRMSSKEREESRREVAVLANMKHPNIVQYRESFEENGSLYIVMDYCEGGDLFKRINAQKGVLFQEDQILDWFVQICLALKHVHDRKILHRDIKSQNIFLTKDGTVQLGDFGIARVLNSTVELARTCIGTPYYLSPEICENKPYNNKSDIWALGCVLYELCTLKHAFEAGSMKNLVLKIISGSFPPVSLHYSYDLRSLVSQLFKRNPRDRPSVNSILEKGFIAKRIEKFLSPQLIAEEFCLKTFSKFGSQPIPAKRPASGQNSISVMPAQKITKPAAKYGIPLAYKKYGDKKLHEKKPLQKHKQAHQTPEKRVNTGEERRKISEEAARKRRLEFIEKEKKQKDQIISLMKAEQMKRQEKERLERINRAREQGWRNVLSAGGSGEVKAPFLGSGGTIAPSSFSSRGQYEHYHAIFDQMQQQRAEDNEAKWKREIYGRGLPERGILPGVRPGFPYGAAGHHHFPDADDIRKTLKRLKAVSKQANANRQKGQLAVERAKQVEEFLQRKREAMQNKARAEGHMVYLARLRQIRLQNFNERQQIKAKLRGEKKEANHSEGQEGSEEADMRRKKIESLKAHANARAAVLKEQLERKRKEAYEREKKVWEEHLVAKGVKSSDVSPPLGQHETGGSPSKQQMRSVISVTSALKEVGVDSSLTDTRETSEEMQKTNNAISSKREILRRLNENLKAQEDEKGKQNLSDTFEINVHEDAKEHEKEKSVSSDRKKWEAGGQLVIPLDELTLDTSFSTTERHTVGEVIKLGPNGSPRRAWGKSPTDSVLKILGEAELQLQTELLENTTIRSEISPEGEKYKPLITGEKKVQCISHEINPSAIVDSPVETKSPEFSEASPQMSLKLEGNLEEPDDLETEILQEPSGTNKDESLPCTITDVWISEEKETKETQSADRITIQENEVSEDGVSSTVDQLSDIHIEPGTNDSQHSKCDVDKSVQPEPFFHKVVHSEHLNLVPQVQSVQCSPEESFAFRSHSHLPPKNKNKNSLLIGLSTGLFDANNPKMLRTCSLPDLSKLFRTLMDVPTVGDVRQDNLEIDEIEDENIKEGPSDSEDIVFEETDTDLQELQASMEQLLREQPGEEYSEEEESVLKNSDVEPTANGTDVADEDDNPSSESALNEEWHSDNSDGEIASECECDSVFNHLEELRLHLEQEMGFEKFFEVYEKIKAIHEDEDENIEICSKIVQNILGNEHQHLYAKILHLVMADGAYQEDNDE

[2] = molecular target: T1, Serine/threonine-protein kinase Nek1 (Homo sapiens); conditions: at 1 µM
[3] = molecular target: T2, Serine/threonine-protein kinase Nek2 (Homo sapiens) (UniProt P51955); conditions: at 0.1 µM
T2 sequence (whole entry): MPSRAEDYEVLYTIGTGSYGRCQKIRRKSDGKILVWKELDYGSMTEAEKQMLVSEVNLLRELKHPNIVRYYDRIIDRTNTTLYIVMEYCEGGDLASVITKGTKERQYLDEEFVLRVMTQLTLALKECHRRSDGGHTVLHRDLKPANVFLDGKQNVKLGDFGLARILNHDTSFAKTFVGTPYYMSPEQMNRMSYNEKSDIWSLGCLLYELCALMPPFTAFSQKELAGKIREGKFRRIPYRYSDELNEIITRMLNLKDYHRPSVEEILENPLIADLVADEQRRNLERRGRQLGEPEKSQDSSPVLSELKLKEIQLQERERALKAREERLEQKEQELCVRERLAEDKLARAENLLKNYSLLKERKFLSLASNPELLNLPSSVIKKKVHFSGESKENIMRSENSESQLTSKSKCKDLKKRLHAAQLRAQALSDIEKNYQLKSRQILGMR

[4] = molecular target: T2, Serine/threonine-protein kinase Nek2 (Homo sapiens); conditions: at 1 µM
[5] = molecular target: Serine/threonine-protein kinase Nek6 (Homo sapiens) (UniProt Q9HC98); conditions: at 0.1 µM
Chain of Serine/threonine-protein kinase Nek6 (Homo sapiens) (Q9HC98 whole entry): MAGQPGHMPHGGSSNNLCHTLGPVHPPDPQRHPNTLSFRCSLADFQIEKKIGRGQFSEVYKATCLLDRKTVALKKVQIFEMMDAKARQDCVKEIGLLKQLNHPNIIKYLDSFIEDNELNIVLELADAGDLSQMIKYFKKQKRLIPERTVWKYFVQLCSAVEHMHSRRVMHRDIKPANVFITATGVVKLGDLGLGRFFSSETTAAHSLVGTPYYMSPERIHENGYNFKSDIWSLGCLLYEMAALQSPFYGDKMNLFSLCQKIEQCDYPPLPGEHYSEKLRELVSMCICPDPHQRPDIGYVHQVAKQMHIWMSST

[6] = molecular target: Serine/threonine-protein kinase Nek6 (Homo sapiens) (UniProt Q9HC98); conditions: at 1 µM
[7] = molecular target: Serine/threonine-protein kinase Nek7 (Homo sapiens) (UniProt Q8TDX7); conditions: at 0.1 µM
Chain of Serine/threonine-protein kinase Nek7 (Homo sapiens) (Q8TDX7 whole entry, looked up): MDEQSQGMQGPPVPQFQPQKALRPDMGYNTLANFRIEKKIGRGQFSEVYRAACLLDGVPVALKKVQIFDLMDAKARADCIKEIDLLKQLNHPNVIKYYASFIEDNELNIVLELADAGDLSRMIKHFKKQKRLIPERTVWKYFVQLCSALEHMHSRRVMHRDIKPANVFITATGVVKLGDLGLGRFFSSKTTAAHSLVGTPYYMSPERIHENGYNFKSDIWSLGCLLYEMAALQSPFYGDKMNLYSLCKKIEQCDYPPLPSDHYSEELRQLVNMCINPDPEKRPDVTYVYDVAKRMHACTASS

[8] = molecular target: Serine/threonine-protein kinase Nek7 (Homo sapiens) (UniProt Q8TDX7); conditions: at 1 µM
[9] = molecular target: T3, Serine/threonine-protein kinase Nek9 (Homo sapiens) (UniProt Q8TD19); conditions: at 0.1 µM
T3 sequence (whole entry): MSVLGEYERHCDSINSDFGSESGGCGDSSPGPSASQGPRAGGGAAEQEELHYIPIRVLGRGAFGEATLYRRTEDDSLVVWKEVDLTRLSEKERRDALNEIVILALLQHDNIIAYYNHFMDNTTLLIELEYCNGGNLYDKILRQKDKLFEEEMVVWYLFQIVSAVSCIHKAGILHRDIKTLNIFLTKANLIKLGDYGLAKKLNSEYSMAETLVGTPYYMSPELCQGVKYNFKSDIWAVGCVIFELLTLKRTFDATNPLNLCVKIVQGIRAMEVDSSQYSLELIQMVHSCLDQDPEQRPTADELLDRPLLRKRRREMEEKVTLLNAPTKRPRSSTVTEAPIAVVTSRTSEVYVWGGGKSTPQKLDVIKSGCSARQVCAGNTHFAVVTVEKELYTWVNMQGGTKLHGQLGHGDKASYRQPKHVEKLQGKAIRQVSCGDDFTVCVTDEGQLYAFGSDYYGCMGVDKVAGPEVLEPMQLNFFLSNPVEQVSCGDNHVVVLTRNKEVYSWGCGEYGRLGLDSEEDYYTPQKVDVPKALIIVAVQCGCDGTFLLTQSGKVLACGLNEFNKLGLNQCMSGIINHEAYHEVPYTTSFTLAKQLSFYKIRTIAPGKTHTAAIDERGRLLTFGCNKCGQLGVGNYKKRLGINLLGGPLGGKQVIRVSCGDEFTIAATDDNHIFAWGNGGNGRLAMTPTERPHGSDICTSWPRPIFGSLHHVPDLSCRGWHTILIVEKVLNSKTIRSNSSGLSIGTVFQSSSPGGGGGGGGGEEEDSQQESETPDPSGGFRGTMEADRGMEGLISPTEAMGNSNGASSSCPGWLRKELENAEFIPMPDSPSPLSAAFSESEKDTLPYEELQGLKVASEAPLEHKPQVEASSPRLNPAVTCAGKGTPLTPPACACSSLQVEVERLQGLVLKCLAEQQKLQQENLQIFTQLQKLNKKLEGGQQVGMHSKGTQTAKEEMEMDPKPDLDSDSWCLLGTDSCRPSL

[10] = molecular target: T3, Serine/threonine-protein kinase Nek9 (Homo sapiens); conditions: at 1 µM
[11] = molecular target: Serine/threonine-protein kinase PLK1 (Homo sapiens) (UniProt P53350); conditions: at 0.1 µM
Chain of Serine/threonine-protein kinase PLK1 (Homo sapiens) (P53350 whole entry): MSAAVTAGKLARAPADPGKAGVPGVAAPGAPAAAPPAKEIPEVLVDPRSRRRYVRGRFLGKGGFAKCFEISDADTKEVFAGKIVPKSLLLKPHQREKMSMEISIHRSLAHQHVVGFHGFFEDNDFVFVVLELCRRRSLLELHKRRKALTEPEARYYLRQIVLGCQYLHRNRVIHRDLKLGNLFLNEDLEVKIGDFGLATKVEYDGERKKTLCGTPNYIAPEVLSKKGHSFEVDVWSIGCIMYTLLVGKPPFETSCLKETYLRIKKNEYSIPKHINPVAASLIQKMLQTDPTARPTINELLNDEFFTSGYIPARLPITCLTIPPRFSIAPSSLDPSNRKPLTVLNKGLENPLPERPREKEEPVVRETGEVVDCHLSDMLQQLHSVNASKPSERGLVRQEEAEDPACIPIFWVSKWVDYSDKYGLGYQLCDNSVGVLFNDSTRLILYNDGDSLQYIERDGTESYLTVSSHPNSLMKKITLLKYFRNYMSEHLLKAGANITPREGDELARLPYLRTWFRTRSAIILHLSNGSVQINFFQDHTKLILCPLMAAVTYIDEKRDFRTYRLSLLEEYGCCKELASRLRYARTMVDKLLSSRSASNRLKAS

[12] = molecular target: Serine/threonine-protein kinase PLK1 (Homo sapiens) (UniProt P53350); conditions: at 1 µM
[13] = molecular target: T4, Dual specificity protein kinase TTK (Homo sapiens) (UniProt P33981); conditions: at 0.1 µM
T4 sequence (whole entry): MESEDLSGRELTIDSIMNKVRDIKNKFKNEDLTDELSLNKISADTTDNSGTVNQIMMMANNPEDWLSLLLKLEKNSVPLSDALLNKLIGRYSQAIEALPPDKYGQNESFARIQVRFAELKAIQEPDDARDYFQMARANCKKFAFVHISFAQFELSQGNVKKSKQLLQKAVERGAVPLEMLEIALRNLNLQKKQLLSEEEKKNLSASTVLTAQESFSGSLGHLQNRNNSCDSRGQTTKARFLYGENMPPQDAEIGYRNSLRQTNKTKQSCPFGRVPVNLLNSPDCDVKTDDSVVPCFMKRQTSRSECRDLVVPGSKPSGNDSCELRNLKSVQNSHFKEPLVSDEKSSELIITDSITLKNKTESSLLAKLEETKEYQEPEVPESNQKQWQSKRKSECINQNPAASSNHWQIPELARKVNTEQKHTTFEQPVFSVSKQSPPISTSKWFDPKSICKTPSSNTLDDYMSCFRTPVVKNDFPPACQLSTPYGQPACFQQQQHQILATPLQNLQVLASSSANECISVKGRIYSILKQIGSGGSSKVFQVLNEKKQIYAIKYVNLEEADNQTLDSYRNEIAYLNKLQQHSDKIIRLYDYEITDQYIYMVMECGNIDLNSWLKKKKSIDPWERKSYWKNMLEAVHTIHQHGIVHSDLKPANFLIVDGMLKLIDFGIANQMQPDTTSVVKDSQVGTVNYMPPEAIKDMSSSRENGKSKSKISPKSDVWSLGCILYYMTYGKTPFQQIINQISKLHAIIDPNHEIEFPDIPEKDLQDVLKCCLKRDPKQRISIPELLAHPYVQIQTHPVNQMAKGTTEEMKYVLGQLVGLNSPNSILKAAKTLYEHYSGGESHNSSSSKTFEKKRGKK

[14] = tested on: T5, Receptor-type tyrosine-protein kinase FLT3 (Homo sapiens), P36888 [D835Y]; conditions: at 1 µM
T5 sequence (whole entry): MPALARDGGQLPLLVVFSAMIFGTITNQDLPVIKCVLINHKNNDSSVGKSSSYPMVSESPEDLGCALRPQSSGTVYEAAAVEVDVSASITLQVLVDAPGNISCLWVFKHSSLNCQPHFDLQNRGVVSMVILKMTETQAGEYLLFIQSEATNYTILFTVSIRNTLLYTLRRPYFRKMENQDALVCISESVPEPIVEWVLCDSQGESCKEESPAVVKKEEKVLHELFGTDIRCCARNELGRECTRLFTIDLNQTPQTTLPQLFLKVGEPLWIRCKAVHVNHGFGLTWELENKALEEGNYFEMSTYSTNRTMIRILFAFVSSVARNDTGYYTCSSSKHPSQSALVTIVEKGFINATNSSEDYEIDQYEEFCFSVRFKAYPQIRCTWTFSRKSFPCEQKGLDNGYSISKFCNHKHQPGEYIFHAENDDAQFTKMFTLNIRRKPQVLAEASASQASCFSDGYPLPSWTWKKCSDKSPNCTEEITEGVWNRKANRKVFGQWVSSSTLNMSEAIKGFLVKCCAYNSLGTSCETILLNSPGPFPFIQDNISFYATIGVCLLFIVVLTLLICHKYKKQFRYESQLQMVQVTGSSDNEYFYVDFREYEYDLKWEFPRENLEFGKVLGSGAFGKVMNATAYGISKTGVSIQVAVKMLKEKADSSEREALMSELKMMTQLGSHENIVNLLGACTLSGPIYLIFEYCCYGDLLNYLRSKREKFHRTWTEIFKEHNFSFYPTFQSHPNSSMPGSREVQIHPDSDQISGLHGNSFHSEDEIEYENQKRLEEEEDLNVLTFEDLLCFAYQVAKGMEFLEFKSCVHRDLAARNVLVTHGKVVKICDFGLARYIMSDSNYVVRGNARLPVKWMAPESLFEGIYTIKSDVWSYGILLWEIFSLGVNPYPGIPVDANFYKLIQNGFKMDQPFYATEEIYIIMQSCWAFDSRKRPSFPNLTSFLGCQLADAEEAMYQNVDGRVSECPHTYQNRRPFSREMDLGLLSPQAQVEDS

[15] = molecular target: Vascular endothelial growth factor receptor 3 (Homo sapiens) (UniProt P35916); conditions: at 0.1 µM
Chain of Vascular endothelial growth factor receptor 3 (Homo sapiens) (P35916 whole entry): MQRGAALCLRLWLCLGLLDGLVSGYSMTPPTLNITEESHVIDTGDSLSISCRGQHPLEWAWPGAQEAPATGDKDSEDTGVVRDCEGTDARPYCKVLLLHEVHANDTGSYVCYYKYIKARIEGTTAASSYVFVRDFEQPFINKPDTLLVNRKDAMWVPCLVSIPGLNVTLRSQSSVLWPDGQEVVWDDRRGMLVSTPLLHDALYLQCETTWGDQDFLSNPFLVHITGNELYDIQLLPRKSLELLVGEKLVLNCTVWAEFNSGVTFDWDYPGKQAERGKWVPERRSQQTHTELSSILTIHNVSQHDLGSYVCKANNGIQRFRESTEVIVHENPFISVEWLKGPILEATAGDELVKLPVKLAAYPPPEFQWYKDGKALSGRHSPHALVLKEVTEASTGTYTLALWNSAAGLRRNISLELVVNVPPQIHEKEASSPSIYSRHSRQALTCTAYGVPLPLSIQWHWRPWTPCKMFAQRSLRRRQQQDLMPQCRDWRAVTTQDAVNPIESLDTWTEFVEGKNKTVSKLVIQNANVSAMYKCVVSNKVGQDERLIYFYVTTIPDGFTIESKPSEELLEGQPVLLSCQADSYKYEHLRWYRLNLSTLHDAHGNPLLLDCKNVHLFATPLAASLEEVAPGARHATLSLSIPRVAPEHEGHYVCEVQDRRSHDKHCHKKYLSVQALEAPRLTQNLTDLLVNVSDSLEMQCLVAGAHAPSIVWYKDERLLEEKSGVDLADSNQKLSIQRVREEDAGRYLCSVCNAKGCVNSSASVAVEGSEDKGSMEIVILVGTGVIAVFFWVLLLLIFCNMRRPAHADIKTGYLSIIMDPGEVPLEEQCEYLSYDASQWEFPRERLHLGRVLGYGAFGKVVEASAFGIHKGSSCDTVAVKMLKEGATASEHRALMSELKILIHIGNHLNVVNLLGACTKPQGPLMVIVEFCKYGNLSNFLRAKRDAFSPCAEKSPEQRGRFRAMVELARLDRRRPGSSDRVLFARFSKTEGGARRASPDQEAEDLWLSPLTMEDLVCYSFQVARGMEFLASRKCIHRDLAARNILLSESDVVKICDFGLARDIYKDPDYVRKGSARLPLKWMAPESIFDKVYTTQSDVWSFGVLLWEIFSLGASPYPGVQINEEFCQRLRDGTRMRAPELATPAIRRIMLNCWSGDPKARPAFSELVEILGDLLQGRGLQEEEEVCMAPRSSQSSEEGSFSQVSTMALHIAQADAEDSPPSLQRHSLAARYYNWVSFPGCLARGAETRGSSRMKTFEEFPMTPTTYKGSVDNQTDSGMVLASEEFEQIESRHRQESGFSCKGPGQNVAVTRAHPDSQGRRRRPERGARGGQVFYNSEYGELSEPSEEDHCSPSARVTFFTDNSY

[16] = molecular target: Vascular endothelial growth factor receptor 3 (Homo sapiens) (UniProt P35916); conditions: at 1 µM
[17] = molecular target: Macrophage colony-stimulating factor 1 receptor (Homo sapiens) (UniProt P07333); conditions: at 0.1 µM
Chain of Macrophage colony-stimulating factor 1 receptor (Homo sapiens) (P07333 whole entry): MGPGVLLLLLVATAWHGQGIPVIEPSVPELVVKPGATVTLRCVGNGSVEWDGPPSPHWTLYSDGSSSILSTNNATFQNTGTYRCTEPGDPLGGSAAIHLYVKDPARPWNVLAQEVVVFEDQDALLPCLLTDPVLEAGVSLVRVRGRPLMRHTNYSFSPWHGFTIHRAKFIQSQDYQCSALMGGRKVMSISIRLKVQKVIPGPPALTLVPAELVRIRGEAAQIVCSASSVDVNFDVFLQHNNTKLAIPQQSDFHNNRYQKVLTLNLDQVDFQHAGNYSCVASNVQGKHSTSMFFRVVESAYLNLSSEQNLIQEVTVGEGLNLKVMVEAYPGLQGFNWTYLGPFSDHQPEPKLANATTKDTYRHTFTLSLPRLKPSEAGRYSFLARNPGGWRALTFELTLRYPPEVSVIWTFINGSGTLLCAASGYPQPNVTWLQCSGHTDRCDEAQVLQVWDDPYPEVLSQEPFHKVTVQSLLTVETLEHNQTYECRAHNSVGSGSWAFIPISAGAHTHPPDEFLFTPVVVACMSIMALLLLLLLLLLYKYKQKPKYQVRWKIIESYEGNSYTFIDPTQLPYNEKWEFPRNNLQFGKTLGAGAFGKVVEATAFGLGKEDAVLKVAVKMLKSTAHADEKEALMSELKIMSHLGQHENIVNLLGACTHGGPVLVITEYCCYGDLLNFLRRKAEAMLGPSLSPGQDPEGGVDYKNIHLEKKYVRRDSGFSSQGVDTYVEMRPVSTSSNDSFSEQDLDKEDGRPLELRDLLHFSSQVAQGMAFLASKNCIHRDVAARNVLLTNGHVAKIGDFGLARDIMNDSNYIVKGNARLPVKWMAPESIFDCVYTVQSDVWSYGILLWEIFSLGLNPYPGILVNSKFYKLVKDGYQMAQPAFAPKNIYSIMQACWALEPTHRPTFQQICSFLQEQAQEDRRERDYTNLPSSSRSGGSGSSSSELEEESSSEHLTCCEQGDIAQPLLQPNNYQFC

[18] = molecular target: Macrophage colony-stimulating factor 1 receptor (Homo sapiens) (UniProt P07333); conditions: at 1 µM
[19] = molecular target: Tyrosine-protein kinase Fyn (Homo sapiens) (UniProt P06241); conditions: at 0.1 µM
Chain of Tyrosine-protein kinase Fyn (Homo sapiens) (P06241 2-537 limits assumed): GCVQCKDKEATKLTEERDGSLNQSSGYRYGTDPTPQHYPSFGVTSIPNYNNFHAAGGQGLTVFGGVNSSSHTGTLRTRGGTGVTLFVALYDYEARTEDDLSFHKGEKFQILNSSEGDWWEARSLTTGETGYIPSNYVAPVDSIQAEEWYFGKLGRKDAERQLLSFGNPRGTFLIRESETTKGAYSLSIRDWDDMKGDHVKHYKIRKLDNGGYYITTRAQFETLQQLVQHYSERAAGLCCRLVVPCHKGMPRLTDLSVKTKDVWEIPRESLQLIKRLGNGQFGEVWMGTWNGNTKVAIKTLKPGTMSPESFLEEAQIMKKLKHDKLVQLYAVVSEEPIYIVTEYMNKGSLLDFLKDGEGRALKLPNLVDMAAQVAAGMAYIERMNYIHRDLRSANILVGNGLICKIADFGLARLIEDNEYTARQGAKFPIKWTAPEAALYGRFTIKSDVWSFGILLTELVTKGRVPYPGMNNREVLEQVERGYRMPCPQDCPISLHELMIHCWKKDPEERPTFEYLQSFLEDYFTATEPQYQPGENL

[20] = molecular target: T6, Inhibitor of nuclear factor kappa-B kinase subunit epsilon (Homo sapiens) (UniProt Q14164); conditions: at 1 µM;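 note: reported values are averaged percent inhibition figures against human IKKε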
T6 sequence (whole entry): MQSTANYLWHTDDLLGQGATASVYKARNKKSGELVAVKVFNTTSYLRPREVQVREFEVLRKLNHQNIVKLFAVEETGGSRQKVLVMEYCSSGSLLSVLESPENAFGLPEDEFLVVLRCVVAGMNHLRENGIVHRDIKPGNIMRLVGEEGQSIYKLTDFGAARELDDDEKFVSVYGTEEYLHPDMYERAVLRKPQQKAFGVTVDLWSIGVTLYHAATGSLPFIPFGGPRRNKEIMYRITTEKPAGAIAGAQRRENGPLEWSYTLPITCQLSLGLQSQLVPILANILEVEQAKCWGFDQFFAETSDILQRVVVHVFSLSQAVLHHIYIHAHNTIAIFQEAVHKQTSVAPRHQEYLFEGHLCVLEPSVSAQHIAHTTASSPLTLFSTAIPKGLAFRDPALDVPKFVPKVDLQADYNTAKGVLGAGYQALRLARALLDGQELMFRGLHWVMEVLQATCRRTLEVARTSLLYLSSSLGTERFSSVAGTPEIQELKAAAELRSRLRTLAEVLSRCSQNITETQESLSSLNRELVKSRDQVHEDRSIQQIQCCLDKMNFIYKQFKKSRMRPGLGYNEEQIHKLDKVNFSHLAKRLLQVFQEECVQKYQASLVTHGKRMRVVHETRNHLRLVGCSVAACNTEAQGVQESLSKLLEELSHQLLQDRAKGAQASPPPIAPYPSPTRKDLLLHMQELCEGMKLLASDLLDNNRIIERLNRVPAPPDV

SMILES	inhibition [1] [%]	inhibition [2] [%]	inhibition [3] [%]	inhibition [4] [%]	inhibition [5] [%]	inhibition [6] [%]	inhibition [7] [%]	inhibition [8] [%]	inhibition [9] [%]	inhibition [10] [%]	inhibition [11] [%]	inhibition [12] [%]	inhibition [13] [%]	inhibition [14] [%]	inhibition [15] [%]	inhibition [16] [%]	inhibition [17] [%]	inhibition [18] [%]	inhibition [19] [%]	inhibition [20] [%]
Fc1ccc(-c2ncn(CCCN3CCOCC3)c2-c2ccncc2)cc1	0.93	0.52	-0.45	-0.45	1.11	-0.51	2.31	1.74	0.56	3.15	-0.58	-0.73	5.04	0.03	0.07	0.05	0.18	1.37	-0.55	
COc1cc(N2CCN(C(C)C)CC2)ccc1Nc1nc(Nc2ccc(F)cc2C(=O)NC[C@@H](O)CO)c2cc[nH]c2n1	2.75	4.63	5.32	5.19	1.82	3.84	5.49	3.45	2.99	15.3	9.77	38	74		-9.16		1.22	0.02	0.03	10.3

From ChEMBL document CHEMBL1961873, “Compounds: GSK PKIS; Assays: Nanosyn kinase panel” (2012)
